KCNQ2 inh: KCNQ2 (rat) channel inhibition; B-score at 10 µM; O88943; CHO-K1 KCNQ2, FluxOR thallium flux, 20 min; active compounds read low; AID 2156; 310,000 compounds, 1.1% hits;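 active = fluorescence ratio B-score at most minus 3 library SDs, with starting brightness B-score within 2 library SDs, cut at about -5.5 in these data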
KCNQ2 pot: KCNQ2 (rat) channel potentiation; AID 2239; O88943; 310,000 compounds, 0.54% hits; B-score at 10 µM; CHO-K1 KCNQ2, FluxOR thallium flux fluorescence; active compounds read high;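 active = fluorescence ratio B-score at least 3 SD of library B-scores, with initial fluorescence B-score within 3 of them, cut at about 5.3 in these data; same plate scores as AID 2156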;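 note: B-score of peak minus minimum over baseline fluorescence ratio after K+ and Tl+ stimulus; positive B-score means potentiation of KCNQ2 with more thallium influx and brighter signal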
Kir21 confirm: confirmation of mouse Kir2.1 potassium channel inhibitors; 2,300 compounds, 41% hits; shares compounds with KCNQ2 pot; AID 2032; Kir2.1-expressing cells, FluxOR thallium flux fluorescence; active compounds read low; Tl flux remaining, % of negative control (active compounds read low), % at 10 µM;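 active = Primary-screen hit whose thallium flux fell at least 3 control SD below untreated wells in both duplicates, with normal baseline fluorescence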;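 note: 0% = blank wells without stimulus and 100% = stimulated no-compound controls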
HEK293 Tl flux: parental HEK293 activity in Kir2.1 inhibitor counter-screen; FluxOR signal as % of negative control (100 = no effect), % at 10 µM; AID 2105; parental HEK293 cells, FluxOR thallium flux fluorescence; 0% = unstimulated blank wells; 2,300 compounds, 19% hits; shares compounds with KCNQ2 pot;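 active = dye signal at least 3 control SD above or below untreated wells in both duplicates, raw fluorescence within 3, either direction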;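 note: percent is based on the flux ratio of peak minus minimum fluorescence over baseline F0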
CHO-K1 ctr: parental CHO-K1 activity in KCNQ2 potentiator counter-screen. shares compounds with KCNQ2 pot. parental CHO-K1 cells, FluxOR thallium flux fluorescence; zero = vehicle mean+3SD, 100% = vehicle-minus-blank window. activity increase over 3SD of controls, % at 10 µM. 1,200 compounds, 43% hits;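 active = signal rise of at least 3 SD above the untreated control mean, in both duplicate wells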;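 note: counter screen of KCNQ2 potentiator hits so any rise reflects channel-independent effects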
KCNQ1 pot spec: selectivity of KCNQ2 potentiators: effect on human KCNQ1; shares compounds with KCNQ2 pot; CHO KCNQ1 stable, FluxOR thallium flux fluorescence; beyond 3SD, as % of vehicle-control signal; activation over 3SD threshold, % at 10 µM; 1,200 compounds, 28% hits;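 active = fluorescence ratio rise of at least 3 SD of vehicle wells above their mean, in both replicate wells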;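 note: 0% = vehicle mean plus 3 SD and 100% = vehicle minus unstimulated blank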
Target sequence (P51787 whole entry, looked up): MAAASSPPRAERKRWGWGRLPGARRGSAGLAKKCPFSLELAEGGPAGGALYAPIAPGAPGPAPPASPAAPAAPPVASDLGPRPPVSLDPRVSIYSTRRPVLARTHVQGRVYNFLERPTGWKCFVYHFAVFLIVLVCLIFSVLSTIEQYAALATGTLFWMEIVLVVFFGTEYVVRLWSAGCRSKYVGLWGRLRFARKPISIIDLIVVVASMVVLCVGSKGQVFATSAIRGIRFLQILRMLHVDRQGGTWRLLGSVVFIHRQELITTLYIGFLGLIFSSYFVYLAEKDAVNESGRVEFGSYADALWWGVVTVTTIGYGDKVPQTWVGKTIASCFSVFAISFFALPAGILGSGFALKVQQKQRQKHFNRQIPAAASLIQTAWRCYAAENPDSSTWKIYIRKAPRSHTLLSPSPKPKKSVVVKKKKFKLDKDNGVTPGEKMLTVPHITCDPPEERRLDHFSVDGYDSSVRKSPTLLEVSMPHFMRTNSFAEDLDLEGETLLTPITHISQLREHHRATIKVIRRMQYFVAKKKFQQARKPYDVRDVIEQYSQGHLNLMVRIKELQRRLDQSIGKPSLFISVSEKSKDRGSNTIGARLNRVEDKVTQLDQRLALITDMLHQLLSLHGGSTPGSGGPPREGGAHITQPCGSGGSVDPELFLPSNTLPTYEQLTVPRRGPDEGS
KCNQ2 pot confirm: rat KCNQ2 channel potentiator confirmation | 1,200 compounds, 68% hits | potentiation, less the hit threshold, % at 10 µM | CHO-KCNQ2 cells, FluxOR thallium flux fluorescence | shares compounds with KCNQ2 pot;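 active = fluorescence ratio rising 3 SD or more over the vehicle control mean in both replicates, plus primary screen hit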;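 note: peak minus minimum thallium fluorescence divided by baseline after K/Tl stimulus; 0% = vehicle mean plus 3 SD and 100% = vehicle minus unstimulated blank difference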
Kir2-1 sel: tests whether KCNQ2 potentiators also affect mouse Kir2.1. shares compounds with KCNQ2 pot. HEK293 Kir2.1, FluxOR thallium flux fluorescence. activity over 3SD threshold, % at 10 µM. 1,200 compounds, 2% hits;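 active = fluorescence ratio rise of at least 3 SD above the vehicle-control mean, seen in both replicates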;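 note: 0% = vehicle mean plus 3 SD and 100% = vehicle minus no-stimulus blank window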
KCNQ2 W236L pot: potentiates the retigabine-insensitive rat KCNQ2 W236L mutant channel; shares compounds with KCNQ2 pot; CHO KCNQ2-W236L, automated patch clamp current; current increase over 3SD of negative controls (%), active compounds read high, % at 25 µM; 940 compounds, 10% hits; AID 2558;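 active = current increase at least 3 SD of the untreated controls above them in both duplicate recordings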
* marks the source's active call; other numbers are inactive results; i = inactive; x = no result given. The list is not random: actives were taken first. Their share in the collection is about 1.6%.

SMILES | KCNQ2 inh | KCNQ2 pot | Kir21 confirm | HEK293 Tl flux | CHO-K1 ctr | KCNQ1 pot spec | KCNQ2 pot confirm | Kir2-1 sel | others
O=C1N(Cc2cccnc2)C[C@@H]2C[C@@H](c3cccc(OC4CCCC4)c3)N3CCC[C@@]123 | i | x | x | x | x | x | x | x
CCCC(c1nnnn1CS(=O)(=O)c1ccc(C)cc1)N1CCN(CC)CC1 (configuration not stated) | i | 5.47* | i | i | 32.5* | -8.5 | 0.3* | -27.8 | KCNQ2 W236L pot=i
CC1CCC2(CC1)OCC1(CCC3(COC4(CCC(C)CC4)OC3)C1=O)CO2 (configuration not stated) | i | 0.09 | x | x | x | x | x | x
O=C(N/N=C/c1ccc(-c2ccc(S(=O)(=O)Nc3ncccn3)cc2)o1)c1cc2ccccc2cc1O | i | 5.55* | i | i | -1.6 | -30.4 | -6.8 | -16.5
CC(C)c1nc(SCC(=O)N2CCCc3ccccc32)c2c(=O)n(C)c(=O)n(C)c2n1 | i | 0.99 | x | x | x | x | x | x
COc1ccccc1N1CCN(C(=O)CSc2nc(-c3ccco3)cc(C(F)(F)F)n2)CC1 | i | 12* | i | i | 15.5* | 12.6* | 10.8* | -26.7 | KCNQ2 W236L pot=i
CC[n+]1c(/C=C/N(C)c2ccccc2)n(-c2ccccc2)c2ccc(-c3nc4ccccc4s3)cc21 | -16.2* | -16.2 | i | i | x | x | x | x
CCCC(=O)Nc1ccc(NCc2ccc(C)s2)cc1 | i | 21.6* | i | i | -21.6 | -32.1 | 85.0* | -26.6 | KCNQ2 W236L pot=i
O=C(NCCS(=O)(=O)N1CCCCCC1)c1ccccc1 | i | x | x | x | x | x | x | x
CON/C=N/C(=S)Nc1ncc(C(F)(F)F)cc1Cl | i | 12.2* | i | 217.5%* | -22.4 | 31.9* | 17.9* | -20.7 | KCNQ2 W236L pot=i
CCc1c(C)nc(SCC(=O)N2CCCCC2C)[nH]c1=O (configuration not stated) | i | 5.46* | i | i | 19.5* | -16.5 | -25.6 | -33.7
Oc1c(Br)cc(Br)cc1/C=N/Nc1ccc(Cl)nn1 | i | 10.6* | i | i | -10.5 | -17.8 | 12.7* | -12.1 | KCNQ2 W236L pot=i
Cc1c(C(=O)NCCSCc2cccc(C(F)(F)F)c2)cnn1-c1ccc(F)cc1 | i | x | x | x | x | x | x | x
COc1ccc(/C=C(/NC(=O)c2ccccc2)C(=O)NCc2ccco2)cc1 | i | 1.73 | x | x | x | x | x | x
Cc1csc(SCC(=O)NC2CCC(C)CC2)n1 (configuration not stated) | i | 4.06 | x | x | x | x | x | x
CC(CC(=O)NCc1ccc(F)cc1)c1ccccc1 (configuration not stated) | i | 2.87 | x | x | x | x | x | x
COc1ccc(/C=C(\C#N)C(=O)Nc2cc(S(=O)(=O)N3CCCCC3)ccc2N2CCCCC2)cc1 | i | x | x | x | x | x | x | x
CSc1ncccc1C(=O)OCC(=O)N(C)c1c(N)n(Cc2ccccc2)c(=O)[nH]c1=O | i | 1 | x | x | x | x | x | x
COc1ccc(-c2csc3ncnc(N4CCN(S(=O)(=O)c5cccs5)CC4)c23)cc1 | i | x | x | x | x | x | x | x
CC(C)(C)OC(=O)N1CCC[C@H]1c1nnc(SCc2ccccc2Cl)o1 | i | x | i | 70.5%* | x | x | x | x
Cc1ccc(COc2ccc(/C=N/O)cc2)cc1 | i | x | x | x | x | x | x | x
O=C(Nc1nc(=O)c2ccccc2s1)c1ccc(F)cc1 | i | 5.81* | i | 173.5%* | -4.1 | -29.9 | -12.2 | -18.1
O=C(Nc1cccc(Cl)c1N1CCCC1)c1ccc([N+](=O)[O-])o1 | i | 0.07 | x | x | x | x | x | x
Cc1cc2oc(=O)cc(CN3CCCCC3C)c2cc1C (configuration not stated) | i | 0.47 | x | x | x | x | x | x
O=C(O)c1ccccc1NC(c1ccccc1)c1ccc(Cl)cc1 (configuration not stated) | i | 5.92* | i | i | -11.2 | 16.3* | -6.8 | -42.5
SMILES | KCNQ2 inh | KCNQ2 pot | Kir21 confirm | HEK293 Tl flux | CHO-K1 ctr | KCNQ1 pot spec | KCNQ2 pot confirm | Kir2-1 sel | others
Cc1cc(Cl)ccc1OCC(=O)NCCC(=O)O | i | 1.02 | x | x | x | x | x | x
CC(C)Cc1csc(NC(=O)c2ccc(Br)cc2)c1C(=O)O | i | 6.07* | i | 126.5%* | 6.1* | 15.7* | 17.6* | -27.6 | KCNQ2 W236L pot=i
CC(Cl)C(=O)Nc1ncc(C(F)(F)F)cc1Cl (configuration not stated) | i | 0.2 | x | x | x | x | x | x
COc1ccc(/C=C2\C(=O)NCC(=O)N2Cc2ccccc2)cc1 | i | x | x | x | x | x | x | x
CCS(=O)(=O)N1CCCC(C(=O)NCc2cccc(OC)c2)C1 (configuration not stated) | i | 0.58 | x | x | x | x | x | x
CCCCCN(C(=O)CCC(=O)OCC(=O)N(CC)C1CCCCC1)c1c(N)n(CCCC)c(=O)[nH]c1=O | i | 1.4 | x | x | x | x | x | x
CCOc1nc(C)cc(C)c1S(=O)(=O)c1ccc(Cl)cc1 | i | 1.12 | 52.5%* | i | x | x | x | x
Cc1nc2ccccc2c(=O)n1NC(=O)c1ccc(Cl)cc1 | i | 1.75 | x | x | x | x | x | x
O=C(CC1C(=O)NCCN1Cc1cccc(F)c1)NCCCCCN1CCOCC1 (configuration not stated) | i | 0.69 | x | x | x | x | x | x
CN(C)CCNC(=O)c1cc2c(s1)-c1ccc(Cl)cc1SC2 | -7.58* | -7.58 | i | i | x | x | x | x
CCC(C(=O)OCC(=O)NC(=O)c1ccccc1OC)c1ccccc1 (configuration not stated) | i | x | 69.5%* | i | x | x | x | x
CSCCC(NC(=O)c1ccc(Cl)cc1)C(=O)O (configuration not stated) | i | 0.16 | x | x | x | x | x | x
COC(=O)c1cc(OC)c(OC)cc1NC(=O)c1cc(-c2ccccc2)nc2ccccc12 | i | x | x | x | x | x | x | x
CSc1ccc(CN2CCC(CO)(CCOc3ccccc3)CC2)cc1 | i | 0.62 | 42.5%* | i | x | x | x | x
CCOC(=O)N1CCC(NC(=O)CC2C(=O)NCCN2Cc2ccccc2F)CC1 (configuration not stated) | i | x | x | x | x | x | x | x
CCC(C)(C)N(C(=O)CCC(=O)Nc1cc(C)on1)C(C(=O)NC(C)(C)C)c1ccc(OC)cc1 (configuration not stated) | i | x | x | x | x | x | x | x
Cc1cccc(NC(=S)NC(=O)c2ccco2)c1C | i | 9.9* | i | 364.5%* | -10.0 | -1.8 | 46.0* | -27.7 | KCNQ2 W236L pot=i
O=C(CSc1nnc(NC(=O)C2CC(=O)N(c3ccc(F)cc3)C2)s1)NC1CCCC1 (configuration not stated) | i | 0.06 | x | x | x | x | x | x
COc1ccc(-n2ccnc(SCC(=O)NCc3ccccc3Cl)c2=O)cc1 | i | x | x | x | x | x | x | x
CCc1ccc(NC(=O)C(=O)NNC(=O)c2ccc(OC)cc2)cc1 | i | 24.5* | i | i | -12.6 | -45.3 | -3.3 | -25.1 | KCNQ2 W236L pot=i
Cc1nc(N2CCN(C(=O)c3ccco3)CC2)c2c3c(sc2n1)CCC3 | i | 1.2 | x | x | x | x | x | x
Cc1ccc(-c2cc(Cc3ccccc3)c(=O)[nH]n2)cc1 | i | x | x | x | x | x | x | x
CC(Oc1cccc(Cl)c1)C(=O)Nc1cc(S(=O)(=O)N2CCOCC2)ccc1N1CCCC1 (configuration not stated) | i | x | x | x | x | x | x | x
O=C(Cn1c(CO)nc2ccccc21)Nc1ccccc1Cl | i | 0.1 | i | i | x | x | x | x
